Results as given in paper PMC12820563, “FoxP3 forms a head-to-head dimer in vivo and stabilizes its multimerization on adjacent microsatellites”.
In all, about 16,000 sequences were measured (“rpm ratio (pull-down/input)”: median about 0.5, highest 2% from about 5.5 on). Shown is part of a subset that was picked to be rich in the highest values.

Molecular target: T1, MBP-FoxP3dN (Mus musculus, UniProt Q99JB6 188-423)
T1 sequence: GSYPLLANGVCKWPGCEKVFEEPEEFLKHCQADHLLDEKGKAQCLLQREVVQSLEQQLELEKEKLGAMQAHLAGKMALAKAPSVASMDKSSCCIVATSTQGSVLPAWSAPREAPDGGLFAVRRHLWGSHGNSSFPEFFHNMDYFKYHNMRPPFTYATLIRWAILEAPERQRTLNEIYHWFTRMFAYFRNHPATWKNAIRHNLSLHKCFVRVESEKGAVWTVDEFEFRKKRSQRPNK
Test: PD-seq (MBP pull-down with sequencing); 20 mM Tris-HCl pH 7.5, 100 mM NaCl, 1.5 mM MgCl2, 0.4 uM protein, 0.1 uM dsDNA library, 30 min, room temperature, amylose pull-down; high values mean tight binding
Conditions: protein: recombinant; tags: His6-MBP; chain copies: 2; dsDNA, one strand shown
Method in brief: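 In Tris pH 7.5 buffer with NaCl and MgCl2, 0.4 µM His6-MBP-tagged mouse FoxP3 or FoxP1 fragment lacking the N-terminus, from E. coli, met 0.1 µM Klenow-filled double-stranded degenerate DNA library for 30 min at room temperature. Three washes on amylose resin followed capture of the complexes, then proteinase K release of DNA, PCR barcoding and Illumina sequencing. Binding is taken as pooled-replicate reads-per-million enrichment of pull-down relative to input.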

Sequence	binding signal
GATGATTGTTCTCCCAGCTGATGAATTGTGTTCTTCGAGTAAACAAATTTTCCTAATCTTTCTGTTCAAGCGCCATCTAC	2.39 RPM ratio (pull-down/input)
GATGATTGTTCTCCCAGCTGATGAATTTTTGTACTCGAGTAAACAAATTTTCCTAATCTTTCTGTTCAAGCGCCATCTAC	0.489 RPM ratio (pull-down/input)
GATGATTGTTCTCCCAGCTGATGAATTTAGCTACTCGAGTAAACAAATTTTCCTAATCTTTCTGTTCAAGCGCCATCTAC	1.83 RPM ratio (pull-down/input)
GATGATTGTTCTCCCAGCTGATGAATTGGGGATTTCGAGTAAACAAATTTTCCTAATCTTTCTGTTCAAGCGCCATCTAC	0.404 RPM ratio (pull-down/input)
GATGATTGTTCTCCCAGCTGATGAATTTTGTGTATCGAGTAAACAAATTTTCCTAATCTTTCTGTTCAAGCGCCATCTAC	6.55 RPM ratio (pull-down/input)
GATGATTGTTCTCCCAGCTGATGAATTTGCGCCTTCGAGTAAACAAATTTTCCTAATCTTTCTGTTCAAGCGCCATCTAC	3.88 RPM ratio (pull-down/input)
GATGATTGTTCTCCCAGCTGATGAATTTCCGTTATCGAGTAAACAAATTTTCCTAATCTTTCTGTTCAAGCGCCATCTAC	0.615 RPM ratio (pull-down/input)
GATGATTGTTCTCCCAGCTGATGAATTTGTAATGTCGAGTAAACAAATTTTCCTAATCTTTCTGTTCAAGCGCCATCTAC	3.87 RPM ratio (pull-down/input)
GATGATTGTTCTCCCAGCTGATGAATTATTTGTGTCGAGTAAACAAATTTTCCTAATCTTTCTGTTCAAGCGCCATCTAC	2.76 RPM ratio (pull-down/input)
GATGATTGTTCTCCCAGCTGATGAATTCCGCATGTCGAGTAAACAAATTTTCCTAATCTTTCTGTTCAAGCGCCATCTAC	5.82 RPM ratio (pull-down/input)
GATGATTGTTCTCCCAGCTGATGAATTGAATATTTCGAGTAAACAAATTTTCCTAATCTTTCTGTTCAAGCGCCATCTAC	0.671 RPM ratio (pull-down/input)
GATGATTGTTCTCCCAGCTGATGAATTAGTCTTATCGAGTAAACAAATTTTCCTAATCTTTCTGTTCAAGCGCCATCTAC	0.725 RPM ratio (pull-down/input)
GATGATTGTTCTCCCAGCTGATGAATTACACATATCGAGTAAACAAATTTTCCTAATCTTTCTGTTCAAGCGCCATCTAC	0.87 RPM ratio (pull-down/input)
GATGATTGTTCTCCCAGCTGATGAATTTTGCACGTCGAGTAAACAAATTTTCCTAATCTTTCTGTTCAAGCGCCATCTAC	3.32 RPM ratio (pull-down/input)
GATGATTGTTCTCCCAGCTGATGAATTTGTACTCTCGAGTAAACAAATTTTCCTAATCTTTCTGTTCAAGCGCCATCTAC	2.81 RPM ratio (pull-down/input)
GATGATTGTTCTCCCAGCTGATGAATTGTTCCATTCGAGTAAACAAATTTTCCTAATCTTTCTGTTCAAGCGCCATCTAC	0.579 RPM ratio (pull-down/input)
GATGATTGTTCTCCCAGCTGATGAATTTCTGTTATCGAGTAAACAAATTTTCCTAATCTTTCTGTTCAAGCGCCATCTAC	1.07 RPM ratio (pull-down/input)
GATGATTGTTCTCCCAGCTGATGAATTGTTCCTGTCGAGTAAACAAATTTTCCTAATCTTTCTGTTCAAGCGCCATCTAC	0.351 RPM ratio (pull-down/input)
GATGATTGTTCTCCCAGCTGATGAATTCCGTGCCTCGAGTAAACAAATTTTCCTAATCTTTCTGTTCAAGCGCCATCTAC	0.796 RPM ratio (pull-down/input)
GATGATTGTTCTCCCAGCTGATGAATTCAGTTCGTCGAGTAAACAAATTTTCCTAATCTTTCTGTTCAAGCGCCATCTAC	0.758 RPM ratio (pull-down/input)
GATGATTGTTCTCCCAGCTGATGAATTGTGTATGTCGAGTAAACAAATTTTCCTAATCTTTCTGTTCAAGCGCCATCTAC	5.84 RPM ratio (pull-down/input)

Sequence	binding signal
GATGATTGTTCTCCCAGCTGATGAATTAGTAGTATCGAGTAAACAAATTTTCCTAATCTTTCTGTTCAAGCGCCATCTAC	2.45 RPM ratio (pull-down/input)
GATGATTGTTCTCCCAGCTGATGAATTGGTTGTGTCGAGTAAACAAATTTTCCTAATCTTTCTGTTCAAGCGCCATCTAC	5.42 RPM ratio (pull-down/input)
GATGATTGTTCTCCCAGCTGATGAATTTATTTGGTCGAGTAAACAAATTTTCCTAATCTTTCTGTTCAAGCGCCATCTAC	6.15 RPM ratio (pull-down/input)
GATGATTGTTCTCCCAGCTGATGAATTCTTTAGTTCGAGTAAACAAATTTTCCTAATCTTTCTGTTCAAGCGCCATCTAC	0.297 RPM ratio (pull-down/input)
GATGATTGTTCTCCCAGCTGATGAATTCGGCCATTCGAGTAAACAAATTTTCCTAATCTTTCTGTTCAAGCGCCATCTAC	3.92 RPM ratio (pull-down/input)
GATGATTGTTCTCCCAGCTGATGAATTAGCTTCTTCGAGTAAACAAATTTTCCTAATCTTTCTGTTCAAGCGCCATCTAC	0.901 RPM ratio (pull-down/input)
GATGATTGTTCTCCCAGCTGATGAATTGAGCCCCTCGAGTAAACAAATTTTCCTAATCTTTCTGTTCAAGCGCCATCTAC	0.983 RPM ratio (pull-down/input)
GATGATTGTTCTCCCAGCTGATGAATTTGGGTGGTCGAGTAAACAAATTTTCCTAATCTTTCTGTTCAAGCGCCATCTAC	0.682 RPM ratio (pull-down/input)
GATGATTGTTCTCCCAGCTGATGAATTTTGCTTCTCGAGTAAACAAATTTTCCTAATCTTTCTGTTCAAGCGCCATCTAC	2.58 RPM ratio (pull-down/input)
GATGATTGTTCTCCCAGCTGATGAATTCTTACGCTCGAGTAAACAAATTTTCCTAATCTTTCTGTTCAAGCGCCATCTAC	0.256 RPM ratio (pull-down/input)
GATGATTGTTCTCCCAGCTGATGAATTTTGAGCCTCGAGTAAACAAATTTTCCTAATCTTTCTGTTCAAGCGCCATCTAC	0.568 RPM ratio (pull-down/input)
GATGATTGTTCTCCCAGCTGATGAATTGTGATGTTCGAGTAAACAAATTTTCCTAATCTTTCTGTTCAAGCGCCATCTAC	4.21 RPM ratio (pull-down/input)
GATGATTGTTCTCCCAGCTGATGAATTGTTTTACTCGAGTAAACAAATTTTCCTAATCTTTCTGTTCAAGCGCCATCTAC	1.55 RPM ratio (pull-down/input)
GATGATTGTTCTCCCAGCTGATGAATTGGTTAACTCGAGTAAACAAATTTTCCTAATCTTTCTGTTCAAGCGCCATCTAC	0.469 RPM ratio (pull-down/input)
GATGATTGTTCTCCCAGCTGATGAATTTATACGTTCGAGTAAACAAATTTTCCTAATCTTTCTGTTCAAGCGCCATCTAC	0.886 RPM ratio (pull-down/input)
GATGATTGTTCTCCCAGCTGATGAATTACCCTGATCGAGTAAACAAATTTTCCTAATCTTTCTGTTCAAGCGCCATCTAC	0.253 RPM ratio (pull-down/input)
GATGATTGTTCTCCCAGCTGATGAATTTATTATTTCGAGTAAACAAATTTTCCTAATCTTTCTGTTCAAGCGCCATCTAC	5.57 RPM ratio (pull-down/input)
GATGATTGTTCTCCCAGCTGATGAATTGCGCCTCTCGAGTAAACAAATTTTCCTAATCTTTCTGTTCAAGCGCCATCTAC	7.17 RPM ratio (pull-down/input)
GATGATTGTTCTCCCAGCTGATGAATTATGTTATTCGAGTAAACAAATTTTCCTAATCTTTCTGTTCAAGCGCCATCTAC	7.23 RPM ratio (pull-down/input)
GATGATTGTTCTCCCAGCTGATGAATTTACAGGATCGAGTAAACAAATTTTCCTAATCTTTCTGTTCAAGCGCCATCTAC	0.329 RPM ratio (pull-down/input)
GATGATTGTTCTCCCAGCTGATGAATTTGTATTGTCGAGTAAACAAATTTTCCTAATCTTTCTGTTCAAGCGCCATCTAC	6.39 RPM ratio (pull-down/input)

Sequence	binding signal
GATGATTGTTCTCCCAGCTGATGAATTGTGTTGTTCGAGTAAACAAATTTTCCTAATCTTTCTGTTCAAGCGCCATCTAC	8.43 RPM ratio (pull-down/input)
GATGATTGTTCTCCCAGCTGATGAATTTCACGAATCGAGTAAACAAATTTTCCTAATCTTTCTGTTCAAGCGCCATCTAC	0.212 RPM ratio (pull-down/input)
GATGATTGTTCTCCCAGCTGATGAATTATGAATGTCGAGTAAACAAATTTTCCTAATCTTTCTGTTCAAGCGCCATCTAC	1.04 RPM ratio (pull-down/input)
GATGATTGTTCTCCCAGCTGATGAATTTCGTTATTCGAGTAAACAAATTTTCCTAATCTTTCTGTTCAAGCGCCATCTAC	2.7 RPM ratio (pull-down/input)
GATGATTGTTCTCCCAGCTGATGAATTGTTACGATCGAGTAAACAAATTTTCCTAATCTTTCTGTTCAAGCGCCATCTAC	0.792 RPM ratio (pull-down/input)
GATGATTGTTCTCCCAGCTGATGAATTCTGTCATTCGAGTAAACAAATTTTCCTAATCTTTCTGTTCAAGCGCCATCTAC	4.31 RPM ratio (pull-down/input)
GATGATTGTTCTCCCAGCTGATGAATTGCTAACTTCGAGTAAACAAATTTTCCTAATCTTTCTGTTCAAGCGCCATCTAC	0.723 RPM ratio (pull-down/input)
GATGATTGTTCTCCCAGCTGATGAATTGCTTGTGTCGAGTAAACAAATTTTCCTAATCTTTCTGTTCAAGCGCCATCTAC	2.01 RPM ratio (pull-down/input)
GATGATTGTTCTCCCAGCTGATGAATTGGACGACTCGAGTAAACAAATTTTCCTAATCTTTCTGTTCAAGCGCCATCTAC	0.259 RPM ratio (pull-down/input)
GATGATTGTTCTCCCAGCTGATGAATTCCCTGTTTCGAGTAAACAAATTTTCCTAATCTTTCTGTTCAAGCGCCATCTAC	0.346 RPM ratio (pull-down/input)
GATGATTGTTCTCCCAGCTGATGAATTTTTCGCATCGAGTAAACAAATTTTCCTAATCTTTCTGTTCAAGCGCCATCTAC	0.898 RPM ratio (pull-down/input)
GATGATTGTTCTCCCAGCTGATGAATTGCTTTTCTCGAGTAAACAAATTTTCCTAATCTTTCTGTTCAAGCGCCATCTAC	1.42 RPM ratio (pull-down/input)
GATGATTGTTCTCCCAGCTGATGAATTTAGAGGCTCGAGTAAACAAATTTTCCTAATCTTTCTGTTCAAGCGCCATCTAC	0.583 RPM ratio (pull-down/input)
GATGATTGTTCTCCCAGCTGATGAATTATGTGTATCGAGTAAACAAATTTTCCTAATCTTTCTGTTCAAGCGCCATCTAC	5.73 RPM ratio (pull-down/input)
GATGATTGTTCTCCCAGCTGATGAATTTGGCCATTCGAGTAAACAAATTTTCCTAATCTTTCTGTTCAAGCGCCATCTAC	4.06 RPM ratio (pull-down/input)
GATGATTGTTCTCCCAGCTGATGAATTCCCGTCTTCGAGTAAACAAATTTTCCTAATCTTTCTGTTCAAGCGCCATCTAC	0.33 RPM ratio (pull-down/input)
GATGATTGTTCTCCCAGCTGATGAATTTGGTGAGTCGAGTAAACAAATTTTCCTAATCTTTCTGTTCAAGCGCCATCTAC	0.814 RPM ratio (pull-down/input)
GATGATTGTTCTCCCAGCTGATGAATTTGTTGCCTCGAGTAAACAAATTTTCCTAATCTTTCTGTTCAAGCGCCATCTAC	7.02 RPM ratio (pull-down/input)
GATGATTGTTCTCCCAGCTGATGAATTTACAGGCTCGAGTAAACAAATTTTCCTAATCTTTCTGTTCAAGCGCCATCTAC	0.441 RPM ratio (pull-down/input)
GATGATTGTTCTCCCAGCTGATGAATTCTTGAATTCGAGTAAACAAATTTTCCTAATCTTTCTGTTCAAGCGCCATCTAC	0.493 RPM ratio (pull-down/input)
GATGATTGTTCTCCCAGCTGATGAATTTTCTTGCTCGAGTAAACAAATTTTCCTAATCTTTCTGTTCAAGCGCCATCTAC	0.298 RPM ratio (pull-down/input)
